Results reported in PubChem BioAssay AID1276 (Columbia University Molecular Screening Center, 2008).
The campaign covered roughly 190,000 compounds. About 2,000 (1.1%) were called active. Many of the other results were omitted from the sample, so actives are more common in it than they were. Unmarked numbers belong to inactive results.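 How the source made its calls: active means activation above a set limit, based on mean plus 3 SD of controls (cut at about 140% in these data); inconclusive means one replicate above the limit, the other below; inactive means the rest.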

Assay: APP 5'UTR reporter signal increase – luciferase, SH-SY5Y cells, primary screen (AID 1276)
Settings: SH-SY5Y APP 5'UTR luciferase reporter, luminescence; at 2 µM; stronger effect = higher value; zero percent = DMSO vehicle wells

Question: For `CCOc1cccc(-n2nnnc2-c2ccc(OC)cc2)c1`, which activation is on record?
Answer: -65.8%

Question: For `O=C(O)c1ccc2c(c1)C(=O)N(NC(=O)c1ccc(O)cc1)C2=O`, which activation is on record?
Answer: -2.99%

Question: For `O=C(Nc1ccc2c(c1)CCC2)c1ccc(Br)s1`, which activation is on record?
Answer: 208% (active)

Question: Which activation does the source give for `Nc1nc(-c2sc3nc4c(cc3c2N)CCCC4)nc(N2CCOCC2)n1` here?
Answer: 45.3%

Question: Which activation does the source give for `O=C(c1cccc(N2CCCC2=O)c1)N1CCOCC1` here?
Answer: 10.7%

Question: Which activation does the source give for `CCn1c(SCC(=O)Nc2ccc(C)cc2)nc2nc3c(cc2c1=O)CCCC3` here?
Answer: 17.6%

Question: For `CCc1nc2ccccc2c(C(=O)OC2CCCCC2=O)c1C` (stereo not given), which activation is on record?
Answer: 2.83%

Question: For `COc1ccc2nc(Nc3nc(-c4cc5ccccc5oc4=O)cs3)sc2c1`, which activation is on record?
Answer: 33%

Question: For `CN(c1ccc(C(=O)NCCC2=CCCCC2)cc1)S(C)(=O)=O`, which activation is on record?
Answer: 76%

Question: Which activation does the source give for `Cc1nc(SCC(=O)Nc2cc(C)on2)c2c3c(sc2n1)CCCC3` here?
Answer: -10.6%

Question: With `O=C(Nc1ccc(Oc2ccccc2)cc1)c1ccco1` as the compound, how does the activation read?
Answer: 163% (active)

Question: With `O=C(NC1CC1)C1CCCN(C(=O)NC2CCCCC2)C1` (stereo not given) as the compound, how does the activation read?
Answer: 18.2%

Question: For `COCCNc1nc(N)c([N+](=O)[O-])c(NCCO)n1`, which activation is on record?
Answer: -12.7%

Question: For `c1ccc2[nH]c(-c3nc4ccccc4[nH]3)nc2c1`, which activation is on record?
Answer: 181% (active)

Question: With `CCOc1ccccc1N1CCN(C(=S)Nc2ccc(S(N)(=O)=O)cc2)CC1` as the compound, how does the activation read?
Answer: 11.8%

Question: Which activation does the source give for `COc1ccc2oc(-c3cccc(NC(=O)CSc4ccc(Cl)cc4)c3)nc2c1` here?
Answer: 48.5%

Question: With `S=C(NCc1ccco1)Nc1ccc2c(c1)OCCO2` as the compound, how does the activation read?
Answer: 18.6%

Question: For `O=C(O)/C=C/c1cn(-c2ccccc2)nc1-c1cccs1`, which activation is on record?
Answer: -9.09%

Question: With `O=C(CC1SCCNC1=O)Nc1ccc(Cl)c(Cl)c1` (stereo not given) as the compound, how does the activation read?
Answer: -7.34%

Question: With `CC(C)c1ccc(NC(=O)NC2CCCCC2)cc1` as the compound, how does the activation read?
Answer: 139% (active)

Question: For `COc1ccc(-c2csc(NC(=O)CCCc3cccs3)n2)cc1`, which activation is on record?
Answer: -2.07%

Question: For `CN1C(=O)/C(=C\c2ccc(-c3ccccc3)o2)SC1=S`, which activation is on record?
Answer: 5.23%

Question: Which activation does the source give for `O=C(OCc1ccc([N+](=O)[O-])cc1)c1ccccn1` here?
Answer: -1.07%

Question: For `Cc1ccnc(NC(=O)c2ccc(NC(=O)c3ccco3)cc2)c1`, which activation is on record?
Answer: 79.3%

Question: For `CC(C)c1nc(-c2ccccn2)no1`, which activation is on record?
Answer: 7.91%

Question: Which activation does the source give for `Cc1cccc(-n2c(=O)c3c(C)c(C)sc3n(CC(N)=O)c2=O)c1` here?
Answer: -15.7%

Question: For `CC(NC(=S)Nc1ccc(OC(F)F)cc1)c1ccc(F)cc1` (stereo not given), which activation is on record?
Answer: -4.54%

Question: For `Cc1cc(NC(=O)CSc2nc3c(cc2C#N)CCCCC3)no1`, which activation is on record?
Answer: 191% (active)

Question: With `NC1=NC(=O)C(Cc2cccc(Cl)c2)S1` (stereo not given) as the compound, how does the activation read?
Answer: 11.8%

Question: For `COC(=O)CSc1nc(C)c2ccc(OC)cc2n1`, which activation is on record?
Answer: 0.88%

Question: Which activation does the source give for `CSc1ncccc1C(=O)Nc1nc2ccc(F)cc2s1` here?
Answer: 52.4%

Question: With `O=C(Nc1nc2ccc([N+](=O)[O-])cc2s1)c1ccc(S(=O)(=O)N2CCCc3ccccc32)cc1` as the compound, how does the activation read?
Answer: 2.11%

Question: For `O=C(CN1CCN(c2ccccn2)CC1)N1CCc2ccccc21`, which activation is on record?
Answer: 30.9%

Question: For `CCCCCOc1ccc(/C=C/C(=O)NCCc2nc3ccccc3[nH]2)cc1OC`, which activation is on record?
Answer: -0.79%

Question: With `Cc1nn2cc(-c3ccc(Cl)cc3)cnc2c1Br` as the compound, how does the activation read?
Answer: 208% (active)

Question: For `Cc1cc(Br)ccc1NC(=O)C1CCCO1` (stereo not given), which activation is on record?
Answer: -29.7%

Question: Which activation does the source give for `CN1CCN(c2nc(Nc3ccc(O)cc3)nc3ccccc23)CC1` here?
Answer: 18.9%

Question: Which activation does the source give for `Cc1ccc(NC(=O)c2cc(-c3ccc(C)o3)nc3ccccc23)nc1` here?
Answer: -0.92%

Question: For `O=C(CSc1nnc(SCc2ccc(Cl)cc2)s1)N/N=C/c1ccccc1Cl`, which activation is on record?
Answer: -2.73%

Question: With `COc1ccc(-c2nnc3ccc(SCc4ccccc4)nn23)cc1` as the compound, how does the activation read?
Answer: -7.22%

Question: For `Cc1ccc(C(=O)Nc2cccc3ncccc23)cc1[N+](=O)[O-]`, which activation is on record?
Answer: -2.5%

Question: Which activation does the source give for `O=C(Nc1ccc(NC(=O)c2cccs2)cn1)c1ccco1` here?
Answer: 148% (active)

Question: Which activation does the source give for `Cc1ccnc(Nc2nc3ccccc3s2)n1` here?
Answer: 127%

Question: With `CC(=O)Nc1ccc(-c2csc(NC(=O)Nc3ccccc3)n2)cc1` as the compound, how does the activation read?
Answer: -14.7%

Question: For `COc1ccc(-c2cn3ccsc3n2)cc1`, which activation is on record?
Answer: 135% (active)

Question: Which activation does the source give for `CN(C)S(=O)(=O)c1ccc2oc(SCC(=O)Nc3ccccc3F)nc2c1` here?
Answer: 135% (active)

Question: With `Cc1ccc(NC(=O)CCC(=O)N/N=C/c2ccco2)c(C)c1` as the compound, how does the activation read?
Answer: 8.01%

Question: With `Cn1cnnc1SCC(=O)Nc1ccc(N2CCOCC2)cc1` as the compound, how does the activation read?
Answer: 5.51%

Question: For `CCCCOc1ccc(C(=O)NCc2ccco2)cc1`, which activation is on record?
Answer: 4.26%

Question: For `Cc1ccc(OCC(=O)Nc2ccc(S(=O)(=O)Nc3ccccn3)cc2)cc1`, which activation is on record?
Answer: 0.31%

Question: For `C/C(CC(=O)Nc1ccc(Cl)cc1)=N\NC(=O)C(=O)NCCO`, which activation is on record?
Answer: 6.46%

Question: With `O=C(c1cnn(-c2ccc(Cl)cc2)c1)c1ccccc1O` as the compound, how does the activation read?
Answer: 177% (active)

Question: For `Cc1ccc(C(=O)OCc2nc(N)nc(Nc3ccccc3C)n2)cc1`, which activation is on record?
Answer: -2.39%

Question: With `O=C(NCCOc1ccccc1Cl)C(=O)Nc1ccccc1` as the compound, how does the activation read?
Answer: 0.2%

Question: With `C=CCN(C(=O)Nc1ccc2oc(C)nc2c1)c1ccccc1` as the compound, how does the activation read?
Answer: 11.6%

Question: For `CC[n+]1c(C)n(-c2ccccc2)c2ccc(NC(C)=O)cc21`, which activation is on record?
Answer: 19.1%

Question: For `COc1ccc(OC)c(Nc2nc(-c3ccc(O)c(O)c3)cs2)c1`, which activation is on record?
Answer: -40.2%

Question: Which activation does the source give for `Cc1cc(C(=O)COC(=O)C2CC2)c(C)n1-c1ccc(F)cc1` here?
Answer: 145% (active)

Question: Which activation does the source give for `O=C(Nc1cccc(-c2nc3ncccc3o2)c1)c1ccco1` here?
Answer: -10.6%

Question: Which activation does the source give for `Cc1ncc(CC(=O)n2cc(C(=O)c3cc(Cl)ccc3O)cn2)s1` here?
Answer: 6.84%

Question: Which activation does the source give for `COc1cc(NC(=O)CN(C)S(=O)(=O)c2ccc3nc(C)sc3c2)cc(OC)c1` here?
Answer: 17.7%

Question: Which activation does the source give for `O=C1CC(c2ccccc2)=NN1c1ccc([N+](=O)[O-])cc1` here?
Answer: -12.9%

Question: For `CCc1cccc(CC)c1NC(=O)COc1ccccc1C(=O)c1cc(C#N)c(=O)n(C2CCCCC2)c1`, which activation is on record?
Answer: 12.3%

Question: For `Cc1cccc(C)c1Nc1nnc(SCC(=O)Nc2sccc2C#N)s1`, which activation is on record?
Answer: -9.91%

Question: With `COc1ccc(C2=NOC(COC(=O)c3ccc4ccccc4n3)C2)cc1` (stereo not given) as the compound, how does the activation read?
Answer: 16.6%

Question: With `Cc1cc(O)c(NC(=O)c2ccc(C)c([N+](=O)[O-])c2)cc1C` as the compound, how does the activation read?
Answer: 142% (active)

Question: With `CC(C)N1CCC(NC(=O)Nc2ccccc2)CC1` as the compound, how does the activation read?
Answer: 15.8%

Question: With `c1ccc(C2=Nc3cccc4cccc(c34)N2)cc1` as the compound, how does the activation read?
Answer: -8.18%

Question: Which activation does the source give for `CCCCOc1ccc(C(=O)NCC(=O)OCC(=O)N2CCN(S(=O)(=O)c3ccc(C)cc3C)CC2)cc1` here?
Answer: -1.98%

Question: For `Cc1ccc(NC(=O)c2csc3c2CCCC3)cc1`, which activation is on record?
Answer: 232% (active)

Question: For `Clc1ccc2nc(CSc3ccccc3)cn2c1`, which activation is on record?
Answer: 216% (active)

Question: For `CC1=CC=CC2=N/C(=N\S(=O)(=O)c3ccc(F)cc3F)c3ccccc3CN12`, which activation is on record?
Answer: 27%

Question: For `COCCNC(=S)Nc1cc(S(=O)(=O)N2CCOCC2)ccc1N1CCCCC1`, which activation is on record?
Answer: 21.7%

Question: With `O=C(Nc1ccc(N2CCOCC2)cc1)c1ccc(-c2ccccc2[N+](=O)[O-])o1` as the compound, how does the activation read?
Answer: 17.6%

Question: Which activation does the source give for `Cc1ccccc1Nc1nc(N)nc(CSc2nnc3ccccn23)n1` here?
Answer: 59.9%

Question: For `O=C(c1cc(-c2ccccc2O)on1)N1CCCC1`, which activation is on record?
Answer: 102%

Question: With `Cc1cccc(N(CC(=O)Nc2ccc(-c3nc4ccc(C)cc4s3)cc2)S(C)(=O)=O)c1` as the compound, how does the activation read?
Answer: 104%

Question: Which activation does the source give for `CCOCCCN(C(=O)Cn1nnc(-c2ccc(OC)c(OC)c2)n1)C(CC)C(=O)NC1CCCC1` (stereo not given) here?
Answer: 7.01%

Question: For `O=C(N/N=C/c1cc2c(cc1Br)OCO2)C1COc2ccccc2O1` (stereo not given), which activation is on record?
Answer: -5.77%

Question: With `O=C(COC(=O)[C@H](Cc1ccccc1)NC(=O)c1cccs1)Nc1cc(F)ccc1F` as the compound, how does the activation read?
Answer: 12.5%
